# Like-named read-outs stand apart in the source and are kept apart here.
# Tests used:
# Set-up in all cases: species or system human, MV4-11 + K-562 + COLO205 + SK-N-BE2 + OVCAR-8
# CDC42BPA = settings: read-out: apparent Kd, compound concentrations: 100 nM and 1000 nM (sheet 'Samples'), n = 1
# CDC42BPB = settings: read-out: apparent Kd, compound concentrations: 100 nM and 1000 nM (sheet 'Samples'), n = 1
# CDC42BPG = settings: read-out: apparent Kd, n = 1
# CIT = settings: read-out: apparent Kd; compound concentrations: 100 nM and 1000 nM (sheet 'Samples'), CATDS: 4.1257824798939802E-2; n = 1
# GSK3A = settings: read-out: apparent Kd; compound concentrations: 100 nM and 1000 nM (sheet 'Samples'), CATDS: 6.6590939053141299E-2; n = 1
# GSK3B = settings: read-out: apparent Kd; compound concentrations: 100 nM and 1000 nM (sheet 'Samples'), CATDS: 5.7473079866645002E-2; n = 1
# LATS1 = settings: read-out: apparent Kd, compound concentrations: 100 nM and 1000 nM (sheet 'Samples'), n = 1
# MELK = settings: read-out: apparent Kd; compound concentrations: 100 nM and 1000 nM (sheet 'Samples'), CATDS: 3.9798752380349897E-2; n = 1
# PIM2 = settings: read-out: apparent Kd; compound concentrations: 100 nM and 1000 nM (sheet 'Samples'), CATDS: 3.9305369436655899E-2; n = 1
# PKN1 = settings: read-out: apparent Kd, compound concentrations: 100 nM and 1000 nM (sheet 'Samples'), n = 1
# PKN2 = settings: read-out: apparent Kd, compound concentrations: 100 nM and 1000 nM (sheet 'Samples'), n = 1
# PKN3 = settings: read-out: apparent Kd; compound concentrations: 100 nM and 1000 nM (sheet 'Samples'), CATDS: 7.5123616152450098E-2; n = 1
# PRKCD = settings: read-out: apparent Kd, compound concentrations: 100 nM and 1000 nM (sheet 'Samples'), n = 1
# PRKCI = settings: read-out: apparent Kd; compound concentrations: 100 nM and 1000 nM (sheet 'Samples'), CATDS: 3.9274053765020099E-2; n = 1
# ROCK1 = settings: read-out: apparent Kd, compound concentrations: 100 nM and 1000 nM (sheet 'Samples'), n = 1
# ROCK2 = settings: read-out: apparent Kd, compound concentrations: 100 nM and 1000 nM (sheet 'Samples'), n = 1
# RPS6KB1 = settings: read-out: apparent Kd; compound concentrations: 100 nM and 1000 nM (sheet 'Samples'), CATDS: 4.4674945957763799E-2; n = 1
# HSPE1 = settings: read-out: apparent Kd; compound concentrations:100 nM and 1000 nM (sheet 'Samples'); n = 1
# PRKACA = settings: read-out: apparent Kd; compound concentrations: 100 nM and 1000 nM (sheet 'Samples'), CATDS: 0.118024991958308; n = 1
# PRKACB = settings: read-out: apparent Kd; compound concentrations: 100 nM and 1000 nM (sheet 'Samples'), CATDS: 8.0327411283578495E-2; n = 1
# PRKCA = settings: read-out: apparent Kd; compound concentrations: 100 nM and 1000 nM (sheet 'Samples'), CATDS: 4.1587552070859297E-2; n = 1
# PRKG1 = settings: read-out: apparent Kd; compound concentrations: 100 nM and 1000 nM (sheet 'Samples'), CATDS: 6.8591269035778196E-2; n = 1
# PRKX = settings: read-out: apparent Kd; compound concentrations: 100 nM and 1000 nM (sheet 'Samples'), CATDS: 6.1188840569936599E-2; n = 1
# TP53RK = settings: read-out: apparent Kd; compound concentrations: 100 nM and 1000 nM (sheet 'Samples'), CATDS: 4.1650793572711099E-2; n = 1
# CDC42 = settings: read-out: apparent Kd; compound concentrations: 100 nM and 1000 nM (sheet 'Samples'), CATDS: 1; n = 1
# MAPK11 = settings: read-out: apparent Kd; compound concentrations: 100 nM and 1000 nM (sheet 'Samples'), CATDS: 0.36528894613698598; n = 1
# MAPKAPK2 = settings: read-out: apparent Kd; compound concentrations: 100 nM and 1000 nM (sheet 'Samples'), CATDS: 0.21813918573992899; n = 1
# TNK2 = settings: read-out: apparent Kd; compound concentrations: 100 nM and 1000 nM (sheet 'Samples'), CATDS: 0.23701561839687901; n = 1
structure (smiles),measurement,setting,value
NCc1ccc(-n2c(-c3nonc3N)nc3cnccc32)cc1 [SB-750140],potency estimated from few doses,CDC42BPA; CATDS: 5.2351316008414299E-2,0.66 µM
same,potency estimated from few doses,CDC42BPB; CATDS: 8.8336954775193793E-2,0.173 µM
same,potency estimated from few doses,"CDC42BPG; compound concentrations: 100 nM and 1000 nM (sheet 'Samples'), CATDS: 4.2033135949813498E-2",1.42 µM
same,potency estimated from few doses,CIT,1.53 µM
same,potency estimated from few doses,GSK3A,0.339 µM
same,potency estimated from few doses,GSK3B,0.502 µM
same,potency estimated from few doses,LATS1; CATDS: 9.7617752181751005E-2,0.139 µM
same,potency estimated from few doses,MELK,1.8 µM
same,potency estimated from few doses,PIM2,1.91 µM
same,potency estimated from few doses,PKN1; CATDS: 5.10787631229489E-2,0.712 µM
same,potency estimated from few doses,PKN2; CATDS: 0.10529576550344701,0.118 µM
same,potency estimated from few doses,PKN3,0.252 µM
same,potency estimated from few doses,PRKCD; CATDS: 4.7600533204707897E-2,0.895 µM
same,potency estimated from few doses,PRKCI,1.91 µM
same,potency estimated from few doses,ROCK1; CATDS: 0.30602984254096799,0.0163 µM
same,potency estimated from few doses,ROCK2; CATDS: 0.35552561268284599,0.0129 µM
same,potency estimated from few doses,RPS6KB1,1.12 µM
O=C(Nc1n[nH]c2nc(-c3ccccc3)ccc12)C1CC1 [SB-708999],potency estimated from few doses,CDC42BPG; compound concentrations:100 nM and 1000 nM (sheet 'Samples'),1.76 µM
same,potency estimated from few doses,HSPE1,0.296 µM
NCCC(NC(=O)c1cc(Br)c(-c2ccnc3[nH]ccc23)s1)c1ccccc1.NCCC(NC(=O)c1cc(Br)c(-c2ccnc3[nH]ccc23)s1)c1ccccc1.O=C(O)C(F)(F)F.O=C(O)C(F)(F)F (stereo not drawn) [GSK1307810A],potency estimated from few doses,CDC42BPA; CATDS: 7.0311293069570804E-2,0.227 µM
same,potency estimated from few doses,CDC42BPB; CATDS: 0.16933732506395899,0.0304 µM
same,potency estimated from few doses,"CDC42BPG; compound concentrations: 100 nM and 1000 nM (sheet 'Samples'), CATDS: 0.24390813090815999",0.0172 µM
same,potency estimated from few doses,LATS1; CATDS: 4.6540265787969097E-2,1.11 µM
same,potency estimated from few doses,PKN1; CATDS: 4.7667379026866498E-2,0.988 µM
same,potency estimated from few doses,PKN2; CATDS: 4.4394319464929097E-2,1.41 µM
same,potency estimated from few doses,PRKACA,0.0602 µM
same,potency estimated from few doses,PRKACB,0.153 µM
same,potency estimated from few doses,PRKCA,2.07 µM
same,potency estimated from few doses,PRKCD; CATDS: 4.48878810193531E-2,1.33 µM
same,potency estimated from few doses,PRKG1,0.245 µM
same,potency estimated from few doses,PRKX,0.36 µM
same,potency estimated from few doses,ROCK1; CATDS: 0.14218227493934099,0.0416 µM
same,potency estimated from few doses,ROCK2; CATDS: 0.152164814838194,0.0367 µM
same,potency estimated from few doses,TP53RK,2.05 µM
COC(=O)c1cccc(NC(=O)NCCNc2ccnc(Nc3ccc(F)cc3)n2)c1 [GSK1379883A],potency estimated from few doses,CDC42,1.56 µM
Nc1c(C(=O)c2cccc(CCS(N)(=O)=O)c2)cnn1-c1ccc(F)cc1 [RO1162009-000],potency estimated from few doses,"CDC42BPG; compound concentrations: 100 nM and 1000 nM (sheet 'Samples'), CATDS: 0.22426146716058901",1.25 µM
same,potency estimated from few doses,MAPK11,0.5 µM
same,potency estimated from few doses,MAPKAPK2,1.34 µM
same,potency estimated from few doses,TNK2,1.1 µM

# Source: paper PMC11062922 (Nature Chemical Biology, 2023)
